Test [1] can be described thus: Primary qHTS for inhibitors of nuclear receptor binding SET domain protein 2 (NSD2) in an RCH-ACV wild type WT cells (2C) (AID 1645877). Also: nearly all actives have a fitted effect of over 70% in size. Also: potency is read from the fitted curve at half-maximal effect.
The target of test [2] is Glutathione peroxidase 1 (Homo sapiens) (UniProt P07203). The test can be described thus: Primary qHTS Assay for Inhibitors of Recombinant Selenoprotein Glutathione Peroxidase 1 (GPX1) (AID 1845191). Also: nearly all actives have a fitted effect of over 65% in size. Also: potency is read from the fitted curve at half-maximal effect. The method in brief:
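GPX1 10 nM, GR 100 nM, GSH 1 mM, NADPH 0.5 mM, CHP 0.5 mM (final). 30-min cpd preincubation, RT. Ex340/Em450 read t=0, t=15 min.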
A general note: In qHTS, concentration-response curves come from the screen itself.

Test [3] concerns the target Phospholipid hydroperoxide glutathione peroxidase GPX4 (Homo sapiens) (UniProt P36969). Put plainly: Primary qHTS Assay for Inhibitors of Recombinant Selenoprotein Glutathione Peroxidase 4 (GPX4) (AID 1845192). Also: nearly all actives have a fitted effect of over 65% in size. Also: potency is read from the fitted curve at half-maximal effect. The method in brief:
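qHTS, GR-coupled: GPX4 200 nM + cpd 30 min RT → GSH 1 mM, NADPH 0.5 mM, GR 100 nM → CHP 0.5 mM start; fluor 340/450 at t0 and t15 min; no-enzyme wells as control.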

Test [4] has as its target Luciferin 4-monooxygenase (Photinus pyralis) (UniProt P08659). The test can be described thus: Primary firefly luciferase (FLuc) qHTS assay for identification of artifact compounds. (AID 1845220). Also: nearly all actives have a fitted effect of over 60% in size. The following applies: outcome: dose series up to 54.1 µM. A digest of the protocol: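 qHTS, 15 min compound preincubation with substrate (10 uM luciferin, 10 uM ATP) at RT, then 10 nM FLuc; 5 min; luminescence; % inhibition vs no-enzyme/DMSO controls, 4-parameter Hill fit.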

In test [5] the test system is Nanoluciferase (engineered Oplophorus gracilirostris luciferase). Put plainly: Primary Nanoluciferase (NLuc) qHTS assay for identification of artifact compounds. (AID 1845222). Also: series mostly up to about 54 µM. The method in brief: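 Luminescence read-out of secreted NLuc in S16 cell conditioned medium (1:55); compounds tested with 15 min RT preincubation, then Nano-Glo substrate 1:100, 5 min. % inhibition vs no-enzyme and DMSO controls, 4-parameter Hill fit.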

A short description of test [6]: Primary redox qHTS assay for identification of artifact compounds. (AID 1845223). The method in brief: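 Redox-cycling detection via DTT (250 uM final) oxidation coupled to Amplex Red (25 uM)/HRP (250 mU/mL) in HBSS. 15 min preincubation plus 30 min after DTT, room temperature. Ex/Em 525/598 nm; 4-parameter Hill fit against DMSO and 10 uM DA3003.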
Test [7] is described as follows: Viability counterscreen for antagonist of constitutive androstane receptor (CAR) against the NCATS DSHEA and TCM libraries (AID 1794837).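 Also: compound exposure lasted 24 h before viability reading.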 The method in brief: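 Cells: HepG2 line carrying CYP2B6 reporter and hCAR, seeded and attached 5 h. Then pin-transferred test substances plus agonist CITCO at 48 uM final; 24 h incubation; fluorogenic viability reagent, 1 h.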
A general note: A counterscreen serves to expose hits that act by an unwanted route or on another target.

Test [8] is described as follows: Viability counterscreen for agonist of constitutive androstane receptor (CAR) against the NCATS DSHEA and TCM libraries (AID 1794838).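 Also: HepG2 cells with CYP2B6 reporter and hCAR plus 0.75 µM PK11195 antagonist.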 A digest of the protocol:
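Cell health was measured as CellTiter-Fluor signal in HepG2-CYP2B6-hCAR cells treated for 24 h with substances alongside the hCAR antagonist PK11195 (0.75 uM final).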

The target in test [9] is Nuclear receptor subfamily 1 group I member 3 (Homo sapiens) (UniProt Q14994). The test can be described thus: Primary qHTS for agonist of constitutive androstane receptor (CAR) against the NCATS DSHEA and TCM libraries (AID 1794839). Also: potency is read from the fitted curve at half-maximal effect. The method in brief: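 qHTS, agonist mode: HepG2-CYP2B6-hCAR, 2,500 cells/well, 5 h attach; cpds + PK11195 0.75 µM final; 24 h, 37 °C, 5% CO2. Readouts: CellTiter-Fluor (405/540 nm), then ONE-Glo luminescence.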

Test [10] is described as follows: HepG2 viability counterscreen (readout 2: ATP content) against the NCATS DSHEA and TCM libraries (AID 1794840). A digest of the protocol:
(§1)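 Same wells read twice: first fluorescence from cleaved GF-AFC substrate (25 uM final, 30 min, 37C) for live-cell protease, then CellTiter-Glo luminescence after 30 min at room temperature for ATP. HepG2 cells were exposed ~24 h to substances.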

The nature of test [11]: HepG2 viability counterscreen (readout 1: protease activity) against the NCATS DSHEA and TCM libraries (AID 1794841).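 Also: cells exposed to compounds for about 24 h before the protease read.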 The method in brief: as §1
Test [12] deals with Rap guanine nucleotide exchange factor 3 (Homo sapiens) (UniProt O95398). The test can be described thus: Confirmatory qHTS for agonist of cAMP-regulated guanine nucleotide exchange factor 3 (EPAC1) (AID 1645881).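 Also: EPAC1 catalysed release of BODIPY-GDP from Rap1B seen as fluorescence loss; nearly all actives have a fitted effect of over 75% in size.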
The target of test [13] is Rap guanine nucleotide exchange factor 4 (Homo sapiens) (UniProt Q8WZA2). Put plainly: Confirmatory qHTS for agonist of cAMP-regulated guanine nucleotide exchange factor 4 (EPAC2) (AID 1645884).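 Also: nucleotide exchange releases bodipy-GDP from Rap1 and this lowers its fluorescence; nearly all actives have a fitted effect of over 65% in size.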
The nature of test [14]: NCATS anti-infectives library activity on HEK293 viability as a counter-qHTS vs the C. elegans viability qHTS (AID 1745854).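 Also: HEK293 cells exposed to compounds for 24 hr before the viability read.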 The method in brief:
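Compound titrations (final up to 41.7 uM) were incubated with HEK293 cells for 24 hr at 37C under 5% CO2. Viable cells were quantified with CellTiter-Glo after 10 min at ambient temperature.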

Test [15] in a line: NCATS anti-infectives library activity on the primary C. elegans qHTS viability assay (AID 1745855; calls by dose curve; also: potency is read from the fitted curve at half-maximal effect). A digest of the protocol:
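Titration-based screen in worms: eggs hatched overnight in M9, L1 larvae fed TOP10 capsules in S medium with compound, incubated 21 °C for 7 days; fluorescent objects gated by size and intensity at days 0, 3 and 7.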

The target in test [16] is Rap guanine nucleotide exchange factor 4 (Homo sapiens) (UniProt Q8WZA2). Put plainly: Confirmatory qHTS for antagonist of cAMP-regulated guanine nucleotide exchange factor 4 (EPAC2) (AID 1645885). Also: nearly all actives have a fitted effect of over 25% in size.
Test [17] in a line: Primary fluorescence-based thiol-reactive (MSTI) qHTS assay for identification of artifact compounds. (AID 1845221).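 Also: series mostly up to about 54 µM; thiol-reactive compounds lower the probe fluorescence signal; nearly all actives have a fitted effect of over 65% in size.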 A digest of the protocol:
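In PBS pH 7.4 with 2% DMSO, each compound met 4 uM MSTI for one hour at ambient temperature, shielded from light, before fluorescence detection.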

Test [18] concerns the target Rap guanine nucleotide exchange factor 3 (Homo sapiens) (UniProt O95398). The test can be described thus: Counterscreen qHTS for antagonist of cAMP-regulated guanine nucleotide exchange factor 3 (EPAC1) (AID 1645888).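 Also: fluorescence loss as bound BODIPY-GDP is released from Rap1B.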 The method in brief: (§2)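 Measured: fluorescence of BODIPY-GDP bound to Rap1B, which falls as exchange proceeds. Conditions include 50 uM competing GDP, 5 and 30 min reads, and a later cAMP challenge for antagonist detection.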

Test [19] shares this target. The test can be described thus: Counterscreen qHTS for agonist of cAMP-regulated guanine nucleotide exchange factor 3 (EPAC1) (AID 1645889). Also: nearly all actives have a fitted effect of over 40% in size. A digest of the protocol:
as §2

Test [20] deals with Cytochrome P450 3A4 (Homo sapiens) (UniProt P08684). The test can be described thus: qHTS for inhibitors of CYP3A4 against the NCATS DSHEA and TCM libraries (AID 1919971).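 Also: inhibition lowers luminescence from luciferin made by CYP3A4.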 The method in brief:
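Isoform-specific enzyme and substrate levels; enzyme-free wells as background. Reaction: 1x NADPH regenerating system, 30-45 min, room temperature, shielded from light; luminescent detection reagent added, 30 min.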

“And” between values parts separate entries of the source, which are not always exact repeats. Identical values can stand only once. Results filed as inconclusive are left out. A structure can be active in one record and inactive in another. The source made the active and inactive calls. Unless noted, calls follow the shape of the dose curve; as a rule, active = well fitted curve in the direction sought with a large enough effect; inconclusive = small, poorly fitted or top-dose-only effect, or another doubt; inactive = no such curve, though single readings can be large; an effect the other way counts as inactive or inconclusive.

Sequence of Rap guanine nucleotide exchange factor 3 (Homo sapiens) (O95398 whole entry, looked up): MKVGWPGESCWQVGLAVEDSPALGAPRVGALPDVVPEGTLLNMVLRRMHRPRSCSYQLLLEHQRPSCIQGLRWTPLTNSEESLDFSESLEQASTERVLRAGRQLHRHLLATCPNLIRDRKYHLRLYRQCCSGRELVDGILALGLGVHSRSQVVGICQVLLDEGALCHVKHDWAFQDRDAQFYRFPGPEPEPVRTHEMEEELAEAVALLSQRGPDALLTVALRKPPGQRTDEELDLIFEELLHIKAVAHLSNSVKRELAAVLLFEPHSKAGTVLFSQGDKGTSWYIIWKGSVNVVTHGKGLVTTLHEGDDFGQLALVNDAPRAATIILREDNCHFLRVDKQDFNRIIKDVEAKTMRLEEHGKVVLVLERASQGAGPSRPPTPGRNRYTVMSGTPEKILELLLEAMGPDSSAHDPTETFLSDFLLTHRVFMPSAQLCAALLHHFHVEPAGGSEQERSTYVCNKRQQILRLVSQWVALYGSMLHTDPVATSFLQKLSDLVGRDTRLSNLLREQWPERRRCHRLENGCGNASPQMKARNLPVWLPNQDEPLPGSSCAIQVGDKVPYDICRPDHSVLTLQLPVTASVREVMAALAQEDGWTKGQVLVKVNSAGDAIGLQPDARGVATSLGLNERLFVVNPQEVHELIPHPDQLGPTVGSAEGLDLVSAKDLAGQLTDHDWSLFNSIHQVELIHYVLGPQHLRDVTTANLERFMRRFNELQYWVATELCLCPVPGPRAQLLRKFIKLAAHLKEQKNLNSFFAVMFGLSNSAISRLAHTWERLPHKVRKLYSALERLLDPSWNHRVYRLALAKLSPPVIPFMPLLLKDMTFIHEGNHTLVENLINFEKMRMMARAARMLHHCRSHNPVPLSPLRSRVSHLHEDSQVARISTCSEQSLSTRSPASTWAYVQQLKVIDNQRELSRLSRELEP
Sequence of Nuclear receptor subfamily 1 group I member 3 (Homo sapiens) (Q14994 whole entry, looked up): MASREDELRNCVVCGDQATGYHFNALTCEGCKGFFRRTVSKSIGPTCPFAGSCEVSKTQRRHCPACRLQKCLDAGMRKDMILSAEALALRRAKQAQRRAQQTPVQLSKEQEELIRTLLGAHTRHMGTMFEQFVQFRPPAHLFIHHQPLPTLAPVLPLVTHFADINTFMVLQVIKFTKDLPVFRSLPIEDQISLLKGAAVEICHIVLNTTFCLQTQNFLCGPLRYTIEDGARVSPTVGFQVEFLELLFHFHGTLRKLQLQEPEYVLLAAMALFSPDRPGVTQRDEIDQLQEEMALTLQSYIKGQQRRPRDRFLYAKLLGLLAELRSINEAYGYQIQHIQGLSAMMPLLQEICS
Sequence of Rap guanine nucleotide exchange factor 4 (Homo sapiens) (Q8WZA2 whole entry, looked up): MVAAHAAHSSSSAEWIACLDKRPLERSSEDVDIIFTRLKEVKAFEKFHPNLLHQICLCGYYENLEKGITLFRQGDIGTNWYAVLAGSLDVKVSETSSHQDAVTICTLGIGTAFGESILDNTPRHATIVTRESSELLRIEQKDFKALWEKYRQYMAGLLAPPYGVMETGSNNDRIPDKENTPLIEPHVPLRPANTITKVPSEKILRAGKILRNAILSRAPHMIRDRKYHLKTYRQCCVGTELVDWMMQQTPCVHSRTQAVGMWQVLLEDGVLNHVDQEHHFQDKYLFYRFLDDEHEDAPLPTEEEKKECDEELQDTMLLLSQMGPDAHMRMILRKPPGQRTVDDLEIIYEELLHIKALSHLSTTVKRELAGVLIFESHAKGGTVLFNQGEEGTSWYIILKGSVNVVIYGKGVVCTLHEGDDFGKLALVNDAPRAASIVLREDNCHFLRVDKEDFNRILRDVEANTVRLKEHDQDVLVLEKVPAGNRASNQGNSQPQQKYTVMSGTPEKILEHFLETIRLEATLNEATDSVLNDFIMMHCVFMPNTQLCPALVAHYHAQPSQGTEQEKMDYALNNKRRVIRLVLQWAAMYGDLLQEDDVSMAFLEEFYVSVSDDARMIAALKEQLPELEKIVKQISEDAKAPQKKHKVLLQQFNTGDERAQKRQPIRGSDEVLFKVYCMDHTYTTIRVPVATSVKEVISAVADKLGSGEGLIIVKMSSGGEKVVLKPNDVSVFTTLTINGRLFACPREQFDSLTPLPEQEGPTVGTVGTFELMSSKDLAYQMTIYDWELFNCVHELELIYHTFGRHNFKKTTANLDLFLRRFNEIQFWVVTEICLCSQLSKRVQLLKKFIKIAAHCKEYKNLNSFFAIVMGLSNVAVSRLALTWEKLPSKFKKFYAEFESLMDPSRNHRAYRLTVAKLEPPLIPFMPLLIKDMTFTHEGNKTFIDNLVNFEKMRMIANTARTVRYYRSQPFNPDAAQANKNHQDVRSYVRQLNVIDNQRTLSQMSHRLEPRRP
Sequence of Glutathione peroxidase 1 (Homo sapiens) (P07203 whole entry, looked up): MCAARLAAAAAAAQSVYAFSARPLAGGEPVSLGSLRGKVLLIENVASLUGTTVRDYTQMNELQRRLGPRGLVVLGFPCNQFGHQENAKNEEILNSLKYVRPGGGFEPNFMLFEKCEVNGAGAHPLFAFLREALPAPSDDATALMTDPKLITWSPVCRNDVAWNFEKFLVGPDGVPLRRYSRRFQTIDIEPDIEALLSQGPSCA
Sequence of Cytochrome P450 3A4 (Homo sapiens) (P08684 whole entry, looked up, canonical isoform): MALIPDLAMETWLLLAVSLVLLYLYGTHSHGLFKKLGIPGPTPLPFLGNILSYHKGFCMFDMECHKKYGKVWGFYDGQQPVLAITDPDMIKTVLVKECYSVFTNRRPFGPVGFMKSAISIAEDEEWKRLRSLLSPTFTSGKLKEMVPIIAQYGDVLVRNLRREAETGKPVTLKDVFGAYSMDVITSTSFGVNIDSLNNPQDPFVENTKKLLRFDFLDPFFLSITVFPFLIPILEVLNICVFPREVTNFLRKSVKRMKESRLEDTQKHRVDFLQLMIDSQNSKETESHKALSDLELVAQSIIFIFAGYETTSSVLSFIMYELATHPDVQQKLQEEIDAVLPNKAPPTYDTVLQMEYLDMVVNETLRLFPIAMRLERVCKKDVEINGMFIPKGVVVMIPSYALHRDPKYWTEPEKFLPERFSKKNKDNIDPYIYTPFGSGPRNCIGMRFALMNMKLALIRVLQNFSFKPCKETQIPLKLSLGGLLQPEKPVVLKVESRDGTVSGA
Sequence of Phospholipid hydroperoxide glutathione peroxidase GPX4 (Homo sapiens) (P36969 whole entry, looked up): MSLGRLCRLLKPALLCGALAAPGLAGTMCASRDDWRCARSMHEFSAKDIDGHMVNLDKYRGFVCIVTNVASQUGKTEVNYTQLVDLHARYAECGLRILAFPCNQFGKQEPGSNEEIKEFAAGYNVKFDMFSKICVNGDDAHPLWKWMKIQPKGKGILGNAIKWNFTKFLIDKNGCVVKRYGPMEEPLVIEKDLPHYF

For the molecule `C[C@]12CC[C@@H]3c4ccc(OC(=O)c5ccccc5)cc4CC[C@H]3[C@@H]1CC[C@@H]2O`, the Potency result in [1], in test [2] and in test [3] was “inactive” throughout. The molecule was classed as inactive in [4], in test [5] and in test [6].

On to `C=C1CC[C@H](O)CC1=C/C=C1\CCC[C@]2(C)[C@@H]([C@H](C)/C=C/[C@H](C)C(C)C)CC[C@@H]12`, for which the Potency in test [1] was 20.5 µM (active). In addition, the molecule was classed as inactive in [7], in [8], in test [10], in [11], in test [4] and in test [5]. For the same molecule, the Potency result in [9], in test [2] and in test [3] was “inactive” each time.

Regarding `C=CC[C@@H]1/C=C(\C)C[C@H](C)C[C@H](OC)[C@H]2O[C@@](O)(C(=O)C(=O)N3CCCC[C@H]3C(=O)O[C@H](/C(C)=C/[C@@H]3CC[C@@H](O)[C@H](OC)C3)[C@H](C)[C@@H](O)CC1=O)[C@H](C)C[C@@H]2OC`, the molecule was called inactive in test [12], in test [13] and in test [14]. The Potency in test [15] was 3.65 µM (active); in test [2] it was “inactive and 2.55 µM (active)”; in [3], “inactive and 2.82 µM (active)”.

In the case of `CC(=O)Oc1cccc2c1C(=O)c1c(OC(C)=O)cc(C(=O)O)cc1C2=O`, the Potency result in test [1] was “inactive”.

As to `CC(C)Cc1ccc([C@@H](C)C(=O)NS(C)(=O)=O)cc1`, the Potency entry in test [1], in [2] and in test [3] was “inactive” in each case.

Take `COc1ccc([C@@H]2CC(=O)c3c(O)cc(O[C@@H]4O[C@H](CO[C@@H]5O[C@@H](C)[C@H](O)[C@@H](O)[C@H]5O)[C@@H](O)[C@H](O)[C@H]4O)cc3O2)cc1O`: the Potency result in test [1], in [2] and in test [3] was “inactive” in each case.

As to `COc1ccc(/C=C/C(=O)O)cc1`, the call in test [12] and in test [13] was inactive. For the same molecule, in test [16], the Potency entry is “inactive”.

Turning to `CCCCC[C@H](O)/C=C/[C@H]1[C@H](O)CC(=O)[C@@H]1CCCCCCC(=O)O`, in test [1], the Potency was 20.9 µM (active). Also, the Potency entry in test [2] is “inactive”.

`CC[C@H](CC[C@@H](C)[C@H]1CC[C@H]2[C@@H]3CC=C4C[C@@H](O)CC[C@]4(C)[C@H]3CC[C@]12C)C(C)C`: the Potency entry in test [1] and in [2] was “inactive” throughout. For the same molecule, the result in [7], in [8], in test [10] and in [11] was inactive.

`CC(=O)Nc1ccc(NC(=S)NC(=O)c2ccc(C(C)(C)C)cc2)cc1`: the Potency in test [1] is 3.25 µM (active). In addition, the Potency entry in [2] and in test [3] was “inactive” throughout. Also, the molecule was called inactive in [4], in [17], in test [5] and in test [6].

`Oc1ccc(/C=C/c2cc(O)cc(O)c2)cc1`: the Potency in test [1] was 18.8 µM (active) and 11.8 µM (active); in test [9], 31.6 µM (active). Besides, the outcome in test [12], in test [13], in test [18], in test [19], in test [14] and in [7] was inactive. Besides, the outcome in test [8], in test [10] and in test [11] was inactive. Further, the Potency entry in [2] and in [3] was “inactive” in each case.

For the molecule `CC(C)(CO)[C@@H](O)C(=O)NCCC(=O)NCCSSCCNC(=O)CCNC(=O)[C@H](O)C(C)(C)CO`, the Potency result in test [2] was “inactive”.

Turning to `COC1=C(OC)C(=O)C(C/C=C(\C)CC/C=C(\C)CC/C=C(\C)CC/C=C(\C)CC/C=C(\C)CC/C=C(\C)CC/C=C(\C)CC/C=C(\C)CC/C=C(\C)CCC=C(C)C)=C(C)C1=O`, the molecule was called inactive in test [7], in [8], in test [10], in [11] and in [20]. In addition, the Potency result in [9], in [2] and in [3] was “inactive” throughout.

In the case of `CNC(=O)[C@H](Cc1c[nH]c2ccccc12)NC(=O)[C@@H](CC(=O)NO)CC(C)C`, the result in test [14] was inactive. For the same molecule, the Potency entry in [15] and in test [2] was “inactive” each time.

As for `CCOC(=O)[C@H](CS)NCCN[C@@H](CS)C(=O)OCC`, the Potency in test [2] is 22.7 µM (active).

For `Nc1ncnc2c1ncn2[C@H]1CC[C@@H](CO)O1`, the outcome in test [14] was inactive.

Turning to `CCC(O)c1ccccc1` (configuration not stated), the Potency entry in [2] is “inactive”.

Consider `CC/C=C\C/C=C\C/C=C\C/C=C\C/C=C\C/C=C\CCC(=O)O`, for which the molecule was called inactive in [7], in [8], in test [10], in [11] and in test [20]. In addition, the Potency entry in test [9] and in test [2] was “inactive” each time.

Turning to `CC(=O)N=c1sc(S(N)(=O)=O)nn1C`, the molecule was classed as inactive in test [14]. The Potency entry in test [2] and in [3] was “inactive” in each case.

`CCCc1nc(C(C)(C)O)c(C(=O)OCc2oc(=O)oc2C)n1Cc1ccc(-c2ccccc2-c2nn[nH]n2)cc1`: the Potency entry in test [2] is “inactive”.

Take `Cc1ncc(C[n+]2csc(CCO)c2C)c(N)n1`: the result in [7], in [8], in test [10], in test [11] and in test [20] was inactive. The Potency result in test [9], in test [2] and in test [3] was “inactive” each time.

On to `CCCC(CCC)C(=O)OC1C[C@H]2CC[C@@H](C1)[N+]2(C)C` (some centres not stated), for which, in test [14], the outcome was inactive. The Potency result in [2] and in [3] was “inactive” each time.

Take `CO/N=C(\C(=O)N[C@@H]1C(=O)N2C(C(=O)O)=C(CSc3nnnn3C)CS[C@H]12)c1csc(N)n1`: in test [2], the Potency is 11.4 µM (active).

With `CCN(CC)C(=S)S`, the result in [14] was inactive.

In the case of `CC(C)c1nc(N(C)S(C)(=O)=O)nc(-c2ccc(F)cc2)c1/C=C/C(O)CC(O)CC(=O)O` (configuration not stated), in test [14], the outcome was inactive. Besides, the Potency entry in test [2] and in test [3] was “inactive” each time.

(Values after PubChem BioAssay (NCATS).)
